In the supplement of paper PMC6555819:

Key:
Test in all cases: PBM binding z-score (relative to random genomic background probes); higher = stronger binding; sequences stand for … in GC…GCGATTGACAGCGTAGAATGAAGG
[1] = test system: RARb homodimer (NR concentration 270 nM)
How it was run: (§1)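 Binding z-scores take random background probes as their reference. They come from custom Agilent 4×180K protein-binding microarrays incubated 1 h with ligand-free nuclear receptor dimers, with antibodies against each partner (one per run) detecting binding. Scanned fluorescence was regression-normalized.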

[2] = test system: RARg:RXRa (NR concentration 270 nM, RXRa partner concentration 90 nM)
How it was run: as §1

[3] = test system: RARg homodimer (NR concentration 270 nM)
How it was run: as §1

[4] = test system: RXRa DBDmut IVT, anti-RXR (DBD mutation: RXRa K156A/R161A, NR concentration 90 nM)
How it was run: as §1

[5] = test system: RXRa homodimer (NR concentration 180 nM)
How it was run: as §1

[6] = test system: THRa:RXRa (NR concentration 90 nM, RXRa partner concentration 90 nM)
How it was run: as §1

[7] = test system: THRa homodimer (NR concentration 90 nM)
How it was run: as §1

[8] = test system: VDR homodimer (NR concentration 270 nM)
How it was run: as §1

Sequence	PBM binding z-score [1]	PBM binding z-score [2]	PBM binding z-score [3]	PBM binding z-score [4]	PBM binding z-score [5]	PBM binding z-score [6]	PBM binding z-score [7]	PBM binding z-score [8]
CGTCCAAGGTAAGAGAGGTCAGTGAATGCCGAGT	3.65	2.87	3.04	0.742	2.46	2.91	1.13	1.93
TCGAGTAGGTTGCGGGGGCATTCAGGGATGAAGA	1.73	2.24	1.59	1.94	1.5	3.75	2.35	3.45
CTATGTAGGTTCAGGGGGTCATTCAGTTTGAAAG	3.91	5.72	3.84	3.68	7.14	3.7	2.11	6.83
CAGAGTAGGTTACGAGGGGGCATTCAGTGCGAAT	2.26	3.13	2.84	1.78	2.2	3.68	1.15	4.2
CGAACTAGGTTAAAGGACAGTGAAAGGCGACGTA	1.34	1	1.38	-0.1	0.702	0.788	-0.308	-0.464
TCTCGGAGGACACGAAAGGTGAGAGCTCGACATC	2.24	1.64	1.99	0.659	0.812	2.51	0.549	-0.374
ATCGAAAGGTCGTGACGTGAGTATACAGAAAGGC	2.18	4.37	3.53	0.904	4.94	2.15	-0.269	0.662
